L3MBTL1 block = blocks human L3MBTL1. AlphaScreen L3MBTL1–H3K9me1 peptide binding. Potency, µM (series often up to 57.1 µM), for the others: at the top dose activity, negative = inhibition, most hits filed as inhibitors. 230,000 tested, 0.66% active. AID 485360; note: % is set by controls: 0 for no effect and ±100 for the full control effect; nearly all actives have a fitted effect of over 60% in size
Target sequence (Q9Y468 whole entry, looked up): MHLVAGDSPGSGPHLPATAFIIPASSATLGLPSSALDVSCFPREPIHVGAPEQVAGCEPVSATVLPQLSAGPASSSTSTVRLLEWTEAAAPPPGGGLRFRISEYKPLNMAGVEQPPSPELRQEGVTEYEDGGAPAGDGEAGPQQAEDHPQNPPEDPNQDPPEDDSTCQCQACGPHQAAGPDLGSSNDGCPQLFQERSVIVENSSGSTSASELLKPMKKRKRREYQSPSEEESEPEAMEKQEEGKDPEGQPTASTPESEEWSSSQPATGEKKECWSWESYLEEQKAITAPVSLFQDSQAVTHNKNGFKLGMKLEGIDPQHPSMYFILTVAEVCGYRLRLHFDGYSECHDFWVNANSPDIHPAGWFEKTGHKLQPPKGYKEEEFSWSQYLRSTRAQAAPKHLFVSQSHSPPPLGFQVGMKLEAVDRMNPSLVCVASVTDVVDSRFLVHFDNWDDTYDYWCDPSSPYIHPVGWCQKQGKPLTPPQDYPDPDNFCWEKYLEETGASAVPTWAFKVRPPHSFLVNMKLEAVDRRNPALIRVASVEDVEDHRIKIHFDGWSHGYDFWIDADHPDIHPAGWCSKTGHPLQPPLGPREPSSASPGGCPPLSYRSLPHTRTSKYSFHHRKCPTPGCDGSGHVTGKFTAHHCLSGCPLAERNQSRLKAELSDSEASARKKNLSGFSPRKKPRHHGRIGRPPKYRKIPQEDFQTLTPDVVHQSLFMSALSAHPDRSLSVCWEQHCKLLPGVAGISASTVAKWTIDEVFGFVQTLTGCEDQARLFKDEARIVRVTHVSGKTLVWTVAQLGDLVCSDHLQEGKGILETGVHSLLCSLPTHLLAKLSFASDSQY
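AlphaScreen assay: L3MBTL1 (50 nM final) was preincubated 30 min at room temperature with biotinylated H3(1-15)K9me1 peptide (75 nM final), then 30 min with library compounds; streptavidin donor and nickel chelate acceptor beads (10 ug/mL final) added, 30 min dark.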
HP1b chromo inh = inhibitors of HP1-beta chromodomain binding to methylated histone tails; P83916; AlphaScreen HP1-beta / biotin-H3K9me3 peptide binding; Potency, µM (series often up to 114 µM), inactives show top-dose activity change, negative = inhibition, actives largely listed as inhibitors; 390,000 tested, 0.56% active; AID 540317; note: nearly all actives have a fitted effect of over 70% in size
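AlphaScreen: HP1-beta (50 nM) preformed 30 min with biotin-H3(1-18)K9me3 peptide (50 nM) in PBS pH 7.4, 0.01% Tween-20. Compound added for 30 min at RT, then streptavidin donor/nickel chelate acceptor beads (10 ug/mL) for 30 min.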
JMJD2A Tudor = blocks the human JMJD2A Tudor domain; O75164; AlphaScreen JMJD2A-Tudor / H3K4me3 peptide binding; Potency, µM (series often up to 114 µM), for the others: at the top dose activity change, negative = inhibition, most hits filed as inhibitors; 390,000 tested, 4.4% active; AID 504339; note: % is set by controls: 0 for no effect and ±100 for the full control effect; nearly all actives have a fitted effect of over 50% in size
G9a inh = inhibitors of human histone lysine methyltransferase G9a. G9a H3K9 monomethylation, AlphaScreen, 2 h. Q96KQ7. AID 504332. Potency, µM (titrated, usually from 102 µM), for inactives: at the highest dose activity, negative = inhibition, usual class: inhibitors. 350,000 tested, 8.8% active; note: % is set by controls: 0 for no effect and ±100 for the full control effect; nearly all actives have a fitted effect of over 75% in size
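AlphaScreen read-out: biotin-H3K9 peptide (500 nM) methylation by 20 nM enzyme with 20 uM SAM, 2 h at room temperature after 15 min compound preincubation; anti-monomethyl H3K9 antibody plus donor/acceptor beads, 10 min dark.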
Sfp PPTase inh = Sfp phosphopantetheinyl transferase inhibition; Q9F4F7; Biochemical Sfp PPTase activity, qHTS; Potency, µM, without a hit: largest response in the series, negative = inhibition, usual class: inhibitors; 310,000 tested, 3.5% active; AID 1490;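 note: the enzyme is Sfp with the accession as filed and its product quenches rhodamine fluorescence; 0% = enzyme reaction without inhibitor and -100% = no enzyme wells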
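Buffer: 50 mM Hepes-Na pH 7.6, 10 mM MgCl2, 0.01% Nonidet P-40, 0.01% BSA. Enzyme 15 nM, pre-exposed to compound 15 min; substrates then added and fluorescence change tracked over 30 min.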
BAZ2B block = blocks human BAZ2B; Q9UIF8; AlphaScreen BAZ2B-H3K14Ac peptide displacement; Potency, µM (top dose mostly 114 µM), for the others: at the top dose activity change, negative = inhibition, hits mostly inhibitors; 360,000 tested, 4.4% active; AID 504333; note: % is set by controls: 0 for no effect and ±100 for the full control effect; nearly all actives have a fitted effect of over 60% in size
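AlphaScreen luminescence quantifies BAZ2B engagement of H3K14Ac peptide; the protein and biotinylated peptide are both at 50 nM final, buffer PBS pH 7.4 with 0.01% Tween-20, all steps at room temperature.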
Numbers without * were called inactive; ? = inconclusive; . = no result shown; [ ] = another dose, or the depositor's remark. In the library only some 12% were active in any assay of this set; here they are far more common. Calls come from the whole dose curve; as a rule, active = well fitted curve in the direction sought with a large enough effect; inconclusive = small, poorly fitted or top-dose-only effect, or another doubt; inactive = no such curve, though single readings can be large; an effect the other way counts as inactive or inconclusive. Potency is the fitted concentration of half-maximal effect.

SMILES	L3MBTL1 block	HP1b chromo inh	JMJD2A Tudor	G9a inh	Sfp PPTase inh	BAZ2B block
O=C(Nc1cc(C(F)(F)F)cc(C(F)(F)F)c1)c1cc(Cl)ccc1O	.	.	.	.	4%	.
CSc1ncc2c(n1)-c1ccccc1N(Cc1ccccc1)S2(=O)=O	.	90%	59%	38%[59 µM]	.	32%
CCOc1ccc(C(=O)N2CCN(Cc3ccccc3)CC2)cc1	4%	22%	-10%	?	-12%	.
Cc1nn(S(=O)(=O)c2ccc(C(C)C)cc2)c(C)c1S(=O)(=O)N1CCOCC1	.	41%	79µM*	35µM*	20%	?
Oc1ccc2ccccc2c1CN1CCN(C/C=C/c2ccccc2)CC1	-15%	10%	?	10µM*	0%	?
Cc1[nH]n(C(N)=S)c(=O)c1N=Nc1ccc([N+](=O)[O-])cc1Cl	.	?	?	25µM*	6%	28µM*
COc1ccc(N2CCN(C3(c4ccccc4)C(=O)c4ccccc4C3=O)CC2)cc1	.	13µM*	8.9µM*	8.9µM*	.	7.1µM*
Cc1ccc(CN2CCN(Cc3ccccn3)CC2CCO)cc1 (stereo not drawn)	-12%	32%	-12%	1%	-21%	56µM*
COc1ccc(CNc2ncnc3ccc(-c4ccccc4OC)cc23)c(OC)c1	.	.	.	9%[0.501 µM]	-10%	.
CC(=O)c1c(COC(=O)c2ccco2)nc2ccccc2[n+]1[O-]	.	6%	-13%	-34%[12.7 µM]	-28%	50µM*
COc1ccc(-c2noc(CCCC(=O)Nc3ccc(C(N)=O)cc3)n2)cc1	0%	14%	-7%	14%[59 µM]	8%	2%
CCC(C)(C)C1CCC2(CC1)NC(=S)N(c1ccccc1)N2 (stereo not drawn)	-4%	39%	-23%	8.9µM*	79µM*	?
C/C(=N/NS(=O)(=O)c1ccc(F)cc1)c1ccncc1	.	32%	-22%	22µM*	-13%	-14%
CCN(CC)c1ccc(CNc2nnnn2C)cc1	-1%	15%	-10%	32µM*	4%	?
CC(NC(=O)/C(C#N)=C/c1cccs1)c1ccccc1 (stereo not drawn)	2%	27%	1%	-1%	1%	-16%
CCOC(=O)C1CCN(c2c(C(=O)c3ccc(C)cc3)cnc3ccc(F)cc23)CC1	.	9%	-33%	-24%[59 µM]	.	-24%
O=c1[nH]c(/C=C\c2ccc(O)c(O)c2)nc(O)c1[N+](=O)[O-]	?	-4%	?	40µM*	45µM*	?
O=C1OC(c2ccccc2)Cc2cc(C(=O)N3CCN(c4ccc(F)cc4)CC3)ccc21 (stereo not drawn)	-10%	0%	-26%	50µM*	.	-33%
COc1ccc(-n2ncc3c(NCCCOC(C)C)ncnc32)cc1	.	40%	-20%	4%[59 µM]	.	2%
O=C(NC(=S)Nc1ccccn1)c1ccco1	-1%	22%	?	-7%	56µM*	2%
O=C(c1ccc(-c2ccccc2Cl)o1)N1CCC1	-15%	13%	-11%	?	.	2%
Cc1ccc(C)c(CN2C(=O)C(=O)c3ccccc32)c1	.	1%	-18%	?	.	-3%
O=C(Nc1ccccc1)N1CCCC2(CCN(C(=O)c3ccco3)CC2)C1	.	.	.	9%[12.7 µM]	15%	.
CC(C)CCN1C(=O)c2ccccc2CC1(C)C(=O)NC1CCCCC1 (stereo not drawn)	.	60%	1%	1%[59 µM]	.	-28%
CCn1c2ccccc2c2cc(NC(=O)COC(=O)Cc3cn4ccsc4n3)ccc21	-3%	1%	35µM*	-1%	2%	5%
SMILES	L3MBTL1 block	HP1b chromo inh	JMJD2A Tudor	G9a inh	Sfp PPTase inh	BAZ2B block
O=C(NC(=S)Nc1ccc2ncccc2c1)c1ccccc1	-9%	5%	?	56µM*	50µM*	?
COc1nccnc1NS(=O)(=O)c1ccc(NC(=S)NC(=O)c2ccc(F)cc2)cc1	-1%	-12%	-29%	?	50µM*	-39%
NC(c1ccccc1)c1ccncc1 (stereo not drawn)	10%	29%	4%	45µM*	-2%	?
CCN1/C(=C2/SC(=S)NC2=O)Sc2ccccc21	1%	53%	-24%	8.9µM*	-29%	-13%
CCOC(=O)C1=C(C)NC(SCC(=O)O)=C(C#N)C1c1ccco1 (stereo not drawn)	2%	35%	?	?	4%	-31%
O=C(O)c1ccc(/C=N/N2CCN(Cc3ccccc3)CC2)cc1	4%	29%	-5%	?	8%	89µM*
COc1ccc(-n2c(CCC(=O)O)ccc2-c2ccccc2)cc1	?	14%	-20%	50µM*	-24%	?
Oc1c(C(c2ccccc2)N2CCCC2)sc2nc(-c3ccco3)nn12 (stereo not drawn)	.	17%	-13%	5%[59 µM]	.	?
O=C(Cn1c(=O)n(Cc2ccco2)c(=O)c2cccnc21)Nc1ccccc1F	.	28%	-5%	3%[59 µM]	.	1%
Cn1c(=O)c(C(=O)c2ccccc2)nc2ccccc21	0%	8%	-11%	28%[59 µM]	2%	6%
Cc1ccccc1-n1c(=O)cc(N2CCCCCC2)[nH]c1=O	?	25%	-12%	-13%[59 µM]	5%	-5%
CN(C)c1ccc(C(CNS(=O)(=O)c2ccc3ccccc3c2)c2c[nH]c3ccccc23)cc1 (stereo not drawn)	?	?	28µM*	10µM*	9%	13µM*
c1cc(Nc2ncnc3sc4c(c23)CCC4)ccn1	1%	13%	-16%	-22%	10%	-1%
O=S(=O)(NCC(c1ccc2c(c1)OCO2)N1CCOCC1)c1ccc(Br)cc1 (stereo not drawn)	3%	29%	-6%	-13%	.	0%
COc1ccc(CNC(=O)CNC(C)c2ccc(F)cc2)cc1 (stereo not drawn)	.	45µM*	20µM*	14%	-17%	56µM*
Cc1nonc1CN(C)C(=O)c1ccc(OC2CCN(Cc3ccccn3)CC2)cc1	-13%	56%	-3%	?	14%	-39%
Cc1nc(NCc2ccccc2)sc1C(=O)Nc1ccccc1	4%	20%	-23%	50µM*	6%	?
COc1ccc(S(=O)(=O)NC(C)C(=O)Nc2cccc(C(C)=O)c2)cc1 (stereo not drawn)	-3%	11%	-15%	?	-19%	7%
Cc1cccc(-c2nc3c4ccccc4nc(NCc4ccccc4Cl)n3n2)c1	.	76%	3%	55%[59 µM]	.	?

Screening results as filed in PubChem.
